Records with an inconclusive call do not appear. Where a call stands in place of a potency, no number is given. The source made the active and inactive calls. Unless noted, calls follow the shape of the full dose curve.
What was measured:
[1] = Nuclear factor erythroid 2-related factor 2/antioxidant responsive element (Nrf2/ARE) small molecule agonists: qHTS cell viability counter screen in human keratinocytes (AID 1919968; active = well fitted curve in the direction sought with a large enough effect in the repeat runs; an effect the other way counts as inactive or inconclusive; also: nearly all actives have a fitted effect of over 55% in size)
Procedure, shortened: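 Stably transfected HaCaT (KeratinoSens), 1,500/well. Test agents in DMSO were applied for 23 h, 37 C/5% CO2. CellTiter-Fluor was incubated 1 h before the fluorescence read.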

[2] = Nuclear factor erythroid 2-related factor 2/antioxidant responsive element (Nrf2/ARE) small molecule agonists: luciferase reporter gene qHTS assay in human keratinocytes (AID 1919969); also: nearly all actives have a fitted effect of over 35% in size
[3] = biological target: KiSS-1 receptor (Homo sapiens) (UniProt Q969F8); test: Human kisspeptin (KISS1R) small molecule agonists, calcium flux assay in KISS1R-HEK293 cells (AID 1920064; active = well fitted curve in the direction sought with a large enough effect in the repeat runs; an effect the other way counts as inactive or inconclusive)
KiSS-1 receptor (Homo sapiens), sequence (Q969F8 whole entry, looked up): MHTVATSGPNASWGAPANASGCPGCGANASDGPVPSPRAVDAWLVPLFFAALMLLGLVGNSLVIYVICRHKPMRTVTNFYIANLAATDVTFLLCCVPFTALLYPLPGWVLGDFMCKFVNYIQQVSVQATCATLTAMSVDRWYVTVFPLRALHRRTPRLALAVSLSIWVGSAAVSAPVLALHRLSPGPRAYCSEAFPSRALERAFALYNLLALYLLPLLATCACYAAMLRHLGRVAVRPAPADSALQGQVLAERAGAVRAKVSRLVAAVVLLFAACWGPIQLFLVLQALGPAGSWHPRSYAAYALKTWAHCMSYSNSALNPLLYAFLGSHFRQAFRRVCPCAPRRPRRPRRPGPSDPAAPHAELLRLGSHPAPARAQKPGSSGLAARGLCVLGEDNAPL
Procedure, shortened: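 After overnight (18 h) culture at 37 C/5% CO2, human KISS1R-HEK293 cells received calcium dye for 1 h, then test compound; emission at 540 nm (excitation 480 nm) was tracked for 3 min.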

[4] = G protein-coupled receptor (GPCR) small molecule agonists, calcium flux assay: HEK293 wild type cell line counter screen (AID 1920065)
Procedure, shortened: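 Following 18 h incubation at 37 C/5% CO2, plates got calcium dye for 1 h; compounds, ATP or DMSO were then pinned in and fluorescence followed kinetically (480/540 nm).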

[5] = p53 small molecule agonists, cell-based qHTS assay with human liver microsomes: qHTS cell viability counter screen (AID 1963579); also: nearly all actives have a fitted effect of over 45% in size
Procedure, shortened: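 In this multiplexed counter screen, the reporter plates were subsequently treated with CellTiter-Glo so that cell viability, reflected by luminescence, could be recorded for p53RE-bla cells dosed 16 h with compounds under microsomal activation (HLM and NADPH).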

[6] = p53 small molecule agonists, cell-based qHTS assay with rat liver microsomes: qHTS cell viability counter screen (AID 1963580); also: nearly all actives have a fitted effect of over 45% in size
Procedure, shortened: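 Cytotoxicity counter screen: intracellular ATP measured by CellTiter-Glo luminescence in the same wells as the beta-lactamase reporter read, on HCT-116 p53RE-bla cells exposed 16 h at 37 C to compounds with rat liver microsomes and NADPH, each 0.5 mg/mL final.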

[7] = p53 small molecule agonists, cell-based qHTS assay: qHTS cell viability counter screen (AID 1963581); also: nearly all actives have a fitted effect of over 45% in size
Procedure, shortened: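 qHTS counter screen: 16 h compound exposure at 37 C of p53RE-bla HCT-116 cells (4,000 per well, seeded 5 h prior), cell viability by ATP luminescence.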

[8] = biological target: 5-hydroxytryptamine receptor 2A (Homo sapiens) (UniProt P28223); test: 5-hydroxytryptamine receptor 2A (HTR2A) small molecule antagonists, cell-based qHTS assay (AID 1963586); also: nearly all actives have a fitted effect of over 45% in size; also: potency is read from the fitted curve at half-maximal effect
5-hydroxytryptamine receptor 2A (Homo sapiens), sequence (P28223 whole entry, looked up): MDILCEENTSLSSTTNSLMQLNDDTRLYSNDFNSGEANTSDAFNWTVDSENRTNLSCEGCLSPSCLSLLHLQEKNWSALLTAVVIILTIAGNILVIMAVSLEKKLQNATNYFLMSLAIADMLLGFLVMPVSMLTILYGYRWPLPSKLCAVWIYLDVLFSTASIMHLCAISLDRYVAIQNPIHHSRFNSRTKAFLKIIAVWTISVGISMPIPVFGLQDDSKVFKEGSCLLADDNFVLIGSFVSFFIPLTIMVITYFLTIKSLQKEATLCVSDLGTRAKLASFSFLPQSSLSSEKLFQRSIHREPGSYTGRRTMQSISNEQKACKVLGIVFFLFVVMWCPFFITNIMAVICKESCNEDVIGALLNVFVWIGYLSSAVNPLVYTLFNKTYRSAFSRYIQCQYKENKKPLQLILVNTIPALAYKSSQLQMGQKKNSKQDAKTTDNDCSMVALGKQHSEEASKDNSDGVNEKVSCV
Procedure, shortened: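 CHO cells stably expressing human HTR2A were plated for 18 h at 37 C, then loaded with calcium dye for 1 h. Compounds were preincubated 5 min at room temperature before DOI (4 nM solution) was added. Kinetic fluorescence was read for 3 min.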

[9] = biological target: Muscarinic acetylcholine receptor M1 (Homo sapiens) (UniProt P11229); test: Cholinergic receptor muscarinic 1 (CHRM1) small molecule agonists, cell-based qHTS assay (AID 1963589); also: nearly all actives have a fitted effect of over 35% in size
Muscarinic acetylcholine receptor M1 (Homo sapiens), sequence (P11229 whole entry, looked up): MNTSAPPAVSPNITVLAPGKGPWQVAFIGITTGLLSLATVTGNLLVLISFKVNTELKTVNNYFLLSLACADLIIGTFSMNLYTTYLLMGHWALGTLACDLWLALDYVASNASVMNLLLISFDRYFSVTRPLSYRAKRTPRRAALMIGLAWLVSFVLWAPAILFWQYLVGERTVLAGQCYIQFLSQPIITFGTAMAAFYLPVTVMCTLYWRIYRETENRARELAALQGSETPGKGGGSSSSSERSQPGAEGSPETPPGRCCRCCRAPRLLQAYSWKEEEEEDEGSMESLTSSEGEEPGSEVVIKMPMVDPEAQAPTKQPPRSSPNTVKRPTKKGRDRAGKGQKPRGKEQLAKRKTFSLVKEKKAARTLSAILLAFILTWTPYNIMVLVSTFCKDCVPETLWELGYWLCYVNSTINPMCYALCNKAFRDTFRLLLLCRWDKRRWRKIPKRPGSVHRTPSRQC
Procedure, shortened: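 Kinetic fluorescence (1 s intervals) of calcium-sensitive dye in human M1 CHO cells after compound addition; cells pre-incubated 18 h at 37 C/5% CO2 and dye-loaded 1 h.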

[10] = cAMP Responsive Elements (CRE) small molecule agonists, cell-based qHTS assay (AID 1963590)
Procedure, shortened: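 Test agents in DMSO were incubated 3 h at 37 C/5% CO2 with CRE-bla HEK 293T cells seeded 18 h earlier; LiveBLAzer B/G FRET substrate was added and read after 2 h at room temperature.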

[11] = cAMP Responsive Elements (CRE) small molecule antagonists, cell-based qHTS assay (AID 1963591; active = well fitted inhibition curve with a large enough effect in the signal ratio in the repeat runs, not every such curve was filed as active; the % refers to the signal ratio)
Procedure, shortened: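 Reporter line CRE-bla HEK 293T in dialyzed-FBS DMEM; cells preincubated 18 h, treated 3 h with compound plus NKH477 (0.25 uM final); LiveBLAzer FRET, 2 h RT.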

[12] = biological target: Beta-2 adrenergic receptor (Homo sapiens) (UniProt P07550); test: Adrenergic beta2 receptor (ADRB2) small molecule antagonists, cell-based qHTS assay (AID 1963592); also: nearly all actives have a fitted effect of over 50% in size; also: potency is read from the fitted curve at half-maximal effect
Beta-2 adrenergic receptor (Homo sapiens), sequence (P07550 whole entry, looked up): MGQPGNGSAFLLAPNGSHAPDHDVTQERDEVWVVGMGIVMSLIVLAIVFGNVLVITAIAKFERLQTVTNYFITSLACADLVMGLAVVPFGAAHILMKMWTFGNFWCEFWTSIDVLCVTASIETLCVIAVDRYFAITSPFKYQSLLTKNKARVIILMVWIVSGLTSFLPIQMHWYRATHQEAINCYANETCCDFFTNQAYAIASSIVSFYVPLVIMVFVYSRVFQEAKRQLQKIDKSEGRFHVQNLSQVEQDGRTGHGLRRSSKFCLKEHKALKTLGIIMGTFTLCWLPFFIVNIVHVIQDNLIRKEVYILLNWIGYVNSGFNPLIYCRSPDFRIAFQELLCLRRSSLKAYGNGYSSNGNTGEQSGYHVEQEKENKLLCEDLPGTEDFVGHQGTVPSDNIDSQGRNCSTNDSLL
Procedure, shortened: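 Assay format: CHO-ADRB2 cells, 18-20hr seeding at 37C/5% CO2, then compound plus 1nM isoproterenol agonist mix for 0.5hr RT. Homogeneous time-resolved fluorescence cAMP detection after 1hr, expressed as 665/615 nm ratio.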

[13] = biological target: D(2) dopamine receptor (Homo sapiens) (UniProt P14416); test: Dopamine D2 receptor (DRD2) small molecule agonists, cell-based qHTS assay (AID 1963594); also: nearly all actives have a fitted effect of over 35% in size
D(2) dopamine receptor (Homo sapiens), sequence (P14416 whole entry, looked up): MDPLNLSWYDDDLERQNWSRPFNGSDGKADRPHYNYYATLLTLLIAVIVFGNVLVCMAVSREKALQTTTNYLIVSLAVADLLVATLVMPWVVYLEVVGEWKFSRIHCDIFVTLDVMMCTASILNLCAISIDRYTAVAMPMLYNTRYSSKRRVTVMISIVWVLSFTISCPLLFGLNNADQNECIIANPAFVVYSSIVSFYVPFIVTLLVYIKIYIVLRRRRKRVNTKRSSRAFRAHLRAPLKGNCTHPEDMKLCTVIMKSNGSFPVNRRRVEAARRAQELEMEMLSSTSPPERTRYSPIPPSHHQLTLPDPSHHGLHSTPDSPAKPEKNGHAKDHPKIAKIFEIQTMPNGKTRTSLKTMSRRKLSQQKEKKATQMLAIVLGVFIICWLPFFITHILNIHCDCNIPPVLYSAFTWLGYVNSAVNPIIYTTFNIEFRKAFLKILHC
Procedure, shortened: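 HEK293 cells stably expressing human DRD2, pre-treated with PDE inhibitor Ro20-1724 (0.1 mM final) and compound 10 min at room temperature, then stimulated with NKH477 (200nM […]) for 30 min. cAMP read by HTRF (665/620 nm).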

[14] = biological target: D(2) dopamine receptor (Homo sapiens) (UniProt P14416); test: Dopamine D2 receptor (DRD2) small molecule antagonists, cell-based qHTS assay (AID 1963595; active = well fitted inhibition curve with a large enough effect in the signal ratio in the repeat runs, with a control signal flat; the % refers to the signal ratio)
Procedure, shortened: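 HEK293 cells stably expressing DRD2 were preincubated with 0.1 mM Ro20-1724, then with compound for 10 min at room temperature. Cells were stimulated with 200 nM NKH477 plus 12 nM quinpirole for 30 min, and cAMP was read by HTRF.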

[15] = p53 small molecule agonists, cell-based qHTS assay with human liver microsomes (AID 1963577);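 also: p53 response element beta-lactamase reporter cells with liver microsomes plus NADPH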
Procedure, shortened: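 16 h, 37 C exposure of p53RE-bla cells to compounds with human liver microsomes and NADPH (0.5 mg/mL final each); detection via LiveBLAzer mixture, 2 h dark at room temperature.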

[16] = biological target: 5-hydroxytryptamine receptor 2A (Homo sapiens) (UniProt P28223); test: 5-hydroxytryptamine receptor 2A (HTR2A) small molecule agonists, cell-based qHTS assay (AID 1963587); also: nearly all actives have a fitted effect of over 30% in size
Procedure, shortened: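 CHO cells stably expressing human HTR2A, plated 18 h, loaded with calcium dye 1 h at 37 C. Agonist mode: compounds added and intracellular calcium fluorescence recorded kinetically for 2 min at 1 sec intervals.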

[17] = biological target: Muscarinic acetylcholine receptor M1 (Homo sapiens) (UniProt P11229); test: Cholinergic receptor muscarinic 1 (CHRM1) small molecule antagonists, cell-based qHTS assay (AID 1963588); also: nearly all actives have a fitted effect of over 40% in size
Procedure, shortened: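 Compounds were tested at 15 concentrations in three independent runs. Dye-loaded CHRM1-CHO cells were exposed 5 min at room temperature before stimulation by acetylcholine added at 50nM. Intracellular calcium was read kinetically on FDSS for 3 min.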

[18] = biological target: Beta-2 adrenergic receptor (Homo sapiens) (UniProt P07550); test: Adrenergic beta2 receptor (ADRB2) small molecule agonists, cell-based qHTS assay (AID 1963593);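 also: CHO cells stably overexpressing human ADRB2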
Procedure, shortened: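 CHO cells stably over-expressing ADRB2 were plated overnight at 37C, then dosed with compounds plus a stimulation mix containing 100uM IBMX and 25uM Ro-20-1724 for 0.5hr at room temperature. cAMP was measured by HTRF competition, 1hr.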

[19] = p53 small molecule agonists, cell-based qHTS assay with rat liver microsomes (AID 1963578)
Procedure, shortened: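 With rat liver microsomes and NADPH present (0.5 mg/mL final each), p53RE-bla cells are treated with compound for 16 h at 37 C. LiveBLAzer detection mixture is then applied for 2 h at room temperature in the dark.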

Row | SMILES | Potency [1] | Potency [2] | Potency [3] | Potency [4] | Potency [5] | Potency [6] | Potency [7] | Potency [8] | Potency [9] | Potency [10] | Potency [11] | Potency [12] | Potency [13] | Potency [14] | Potency [15] | Potency [16] | Potency [17] | Potency [18] | Potency [19]
1 | CCCCCCCCCCCCC1CO1 (stereo not drawn) | inactive | inactive | inactive | inactive | inactive | inactive | inactive | inactive | inactive | inactive | inactive | inactive | inactive | inactive |  |  |  |  | 
2 | CC(Cc1cccc(C(F)(F)F)c1)NCCOC(=O)c1ccccc1 (stereo not drawn) | inactive | inactive | inactive | inactive | inactive | inactive |  | 20.5 µM (active) |  | inactive |  | 29.8 µM (active) | inactive | inactive | inactive |  |  |  | 
3 | CC(C)(C)c1ccc(N)cc1 | inactive | inactive | inactive | inactive | inactive | inactive | inactive | inactive | inactive |  | inactive | inactive | inactive | inactive |  | inactive | inactive | inactive | 
4 | CC(=O)OCC(=O)[C@H]1CC[C@H]2[C@@H]3CCC4=CC(=O)CC[C@]4(C)[C@H]3CC[C@]12C | inactive | inactive | inactive | inactive | inactive | inactive | inactive |  | inactive |  |  | inactive | inactive | inactive |  | inactive |  |  | 
5 | COc1ccc2c(c1)c(CC(=O)OC/C=C(\C)CC/C=C(\C)CCC=C(C)C)c(C)n2C(=O)c1ccc(Cl)cc1 | inactive | inactive | inactive | inactive | inactive | inactive | inactive | inactive | inactive | inactive | inactive | inactive | inactive | inactive |  | inactive | inactive | inactive | inactive
6 | OCCOc1cccc(OCCO)c1 | inactive | inactive | inactive | inactive | inactive | inactive | inactive |  | inactive | inactive | inactive | inactive | inactive | inactive |  |  | inactive |  | 
7 | CSCC[C@H](NC(=O)[C@H](Cc1c[nH]c2ccccc12)NC(=O)CCNC(=O)OC(C)(C)C)C(=O)N[C@@H](CC(=O)O)C(=O)N[C@@H](Cc1ccccc1)C(N)=O | inactive | inactive | inactive | inactive | inactive | inactive | inactive |  |  | inactive | inactive | inactive | inactive | inactive |  |  |  |  | 
8 | CCCCCCCCCCCCN(CCCCCCCCCCCC)CCCCCCCCCCCC | inactive | inactive | inactive | inactive | inactive | inactive | inactive | inactive | inactive | inactive |  | inactive | inactive | inactive |  | inactive | inactive | inactive | inactive
9 | CCCc1ccc(OCC(=O)N2CCN(C(=O)COc3ccc(CCC)cc3OC)CC2)c(OC)c1 | inactive | inactive | inactive | inactive |  | inactive | inactive | inactive | inactive | inactive | inactive | inactive | inactive | inactive |  | inactive | inactive |  | inactive
10 | c1ccc2c(c1)CCCC2C1=NCCN1 (stereo not drawn) | inactive | inactive | inactive | inactive | inactive | inactive | inactive | inactive | inactive | inactive | inactive | inactive | inactive |  |  | inactive |  | inactive | 
11 | C#CC(O)C(CC)CCCC (stereo not drawn) | inactive | inactive | inactive | inactive | inactive | inactive | inactive | inactive | inactive | inactive | inactive | inactive | inactive | inactive |  | inactive | inactive | inactive | 
12 | O=C1OC(=O)c2c(Br)c(Br)c(Br)c(Br)c21 | inactive | inactive | inactive | inactive | inactive | inactive | inactive | inactive | inactive | inactive | inactive | inactive | inactive | inactive |  | inactive | inactive | inactive | 
13 | Clc1ccc2nsnc2c1NC1=NCCN1 | inactive | inactive | inactive | inactive |  | inactive | inactive | inactive | inactive | inactive | inactive | inactive | inactive | inactive |  | inactive | inactive | inactive | inactive
14 | CN(C)CCN(C)CCO | inactive | inactive | inactive | inactive | inactive | inactive | inactive | 9.4 µM (active) | inactive |  | inactive | inactive | inactive | inactive |  | inactive | inactive | inactive | 
